According to PubChem BioAssay (NCATS):
Where “and” joins values, the source holds several entries; their conditions need not be identical. Identical values can stand only once. Results filed as inconclusive are left out. A call without a number means that no potency is given here. A number with no mark means an inactive call. Calls of active or inactive are those of the source. Calls come from the whole dose curve; as a rule, active = well fitted curve in the direction sought with a large enough effect; inconclusive = small, poorly fitted or top-dose-only effect, or another doubt; inactive = no such curve, though single readings can be large; an effect the other way counts as inactive or inconclusive.

Columns and labels:
[1] = target: Cellular tumor antigen p53 (Homo sapiens) (UniProt P04637); assay: Primary qHTS for small molecule compounds that upregulate eGFP-tagged delta133p53alpha (in N-terminal) cells. (AID 2060322); details: NCI-H358 eGFP-delta133p53alpha fluorescence, 24 h; activation: active compounds read high; note: nearly all actives have a fitted effect of over 75% in size; note: potency is the fitted concentration of half-maximal effect;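 for activation: cells pre-induced with doxycycline then dosed without doxycycline; series mostly up to about 56 µM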
Method in brief: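 NCI-H358 cells pre-induced 24 h with 10 ng/ml doxycycline for eGFP-delta133p53alpha, plated dox-free and exposed 24 h at 37C to titrated compounds. Fixed, Hoechst-stained; gated GFP peak intensity by laser scanning cytometry, normalized to DMSO (0%) and 57.5 uM 5-azacytidine (100%).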

[2] = target: Aldehyde dehydrogenase, mitochondrial (Homo sapiens) (UniProt P05091); assay: qHTS for Inhibitors of the Aldehyde Dehydrogenase Family (ALDH2) Primary screen (AID 2061308); note: nearly all actives have a fitted effect of over 55% in size
[3] = target: Retinaldehyde dehydrogenase 3 (Homo sapiens) (UniProt P47895); assay: qHTS for Inhibitors of the Aldehyde Dehydrogenase Family (ALDH1A3) Primary screen (AID 2061315)
[4] = BET inhibitor-based combinations targeting novel dependencies in MECOM-rearranged (r) AML: SET-2 cell line (AID 2202231); details: SET-2 AML cells viability, CellTiter-Glo luminescence, 48 h; viability: active compounds read low, concentration not given here; note: nearly all actives have a fitted effect of over 35% in size; note: potency is the fitted concentration of half-maximal effect
Method in brief: (§1)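 Here, 11-point titrations of each agent were applied to 500 seeded cells and incubated 48 hr; CellTiter-Glo signal, scaled against DMSO and empty wells, was integrated as AUC, then Z-scored within the individual line.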

[5] = BET inhibitor-based combinations targeting novel dependencies in MECOM-rearranged (r) AML: OCI-AML3 cell line (AID 2202232); details: Potency: OCI-AML3 viability; note: nearly all actives have a fitted effect of over 35% in size; note: potency is the fitted concentration of half-maximal effect; for viability (% of control): series mostly up to about 46 µM
Method in brief: as §1

[6] = BET inhibitor-based combinations targeting novel dependencies in MECOM-rearranged (r) AML: MV-4-11 cell line (AID 2202233); note: nearly all actives have a fitted effect of over 45% in size; note: potency is the fitted concentration of half-maximal effect
Method in brief: (§2)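 Normalized to DMSO and empty-well controls, the luminescence data from CellTiter-Glo after 48 hr drug exposure were fitted across 11 concentrations. Reported metrics are area under the dose-response curve and its Z-transformed form.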

[7] = BET inhibitor-based combinations targeting novel dependencies in MECOM-rearranged (r) AML: HNT-34 cell line (AID 2202234); note: nearly all actives have a fitted effect of over 35% in size; note: potency is the fitted concentration of half-maximal effect
Method in brief: as §2

[8] = BET inhibitor-based combinations targeting novel dependencies in MECOM-rearranged (r) AML: UCSD-AML1 cell line (AID 2202235); note: nearly all actives have a fitted effect of over 40% in size; note: potency is the fitted concentration of half-maximal effect; for viability (% of control): series mostly up to about 46 µM
Method in brief: as §2

[9] = BET inhibitor-based combinations targeting novel dependencies in MECOM-rearranged (r) AML: AML-191 cell line (AID 2202236; note: nearly all actives have a fitted effect of over 35% in size; note: potency is the fitted concentration of half-maximal effect)
Method in brief: as §1

[10] = BET inhibitor-based combinations targeting novel dependencies in MECOM-rearranged (r) AML: AML-194 cell line (AID 2202237; note: nearly all actives have a fitted effect of over 40% in size; note: potency is the fitted concentration of half-maximal effect)
Method in brief: as §1

Cellular tumor antigen p53 (Homo sapiens), sequence (P04637 whole entry, looked up): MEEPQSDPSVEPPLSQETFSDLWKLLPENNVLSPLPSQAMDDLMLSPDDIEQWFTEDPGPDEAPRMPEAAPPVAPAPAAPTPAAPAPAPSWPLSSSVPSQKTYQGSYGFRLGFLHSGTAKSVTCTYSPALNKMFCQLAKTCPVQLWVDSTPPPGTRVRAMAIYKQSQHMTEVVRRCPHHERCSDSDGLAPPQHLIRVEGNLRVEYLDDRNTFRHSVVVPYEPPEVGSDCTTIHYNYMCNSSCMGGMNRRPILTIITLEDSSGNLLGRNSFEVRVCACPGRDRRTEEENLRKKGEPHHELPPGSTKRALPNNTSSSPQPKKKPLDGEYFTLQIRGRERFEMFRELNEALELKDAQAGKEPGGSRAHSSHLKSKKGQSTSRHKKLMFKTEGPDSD

Compound | Potency [1] | Potency [2] | Potency [3] | Potency [4] | Potency [5] | Potency [6] | Potency [7] | Potency [8] | Potency [9] | Potency [10] | activation [1] | viability [4] [%] | viability (% of control) [5] | viability, % of control [6] | viability (% of control) [7] | viability (% of control) [10]
Cn1cc(-c2ccc(S(=O)(=O)n3ccc(/C=C/C(=O)Nc4ccccc4N)c3)cc2)cn1 | 19000 nM (active) | inactive | inactive | 1860 nM (active) | 1180 nM (active) | 1180 nM (active) | 1050 nM (active) | 1180 nM (active) | 833 nM (active) | 1050 nM (active) | – | – | – | – | – | –
CNC(=O)c1cc(Oc2ccc(NC(=O)Nc3ccc(Cl)c(C(F)(F)F)c3)cc2)ccn1 | – | inactive | inactive | 26300 nM (active) | 9340 nM (active) | 13.2 nM (active) | 10500 nM (active) | 18600 nM (active) | – | 16600 nM (active) | 4.11% | – | – | – | – | –
CCCCC(F)(F)[C@@]1(O)CC[C@H]2[C@H](CC(=O)[C@@H]2CCCCCCC(=O)O)O1 | – | inactive | inactive | – | inactive | 235 nM (active) | inactive | – | inactive | inactive | -19.7% | 108 | – | – | – | –
COc1ccc(Cc2ccc(NC(N)=O)cc2)cc1-c1cccc(Cl)c1 | – | inactive | inactive | – | inactive | inactive | inactive | inactive | – | inactive | 2.49% | 103 | – | – | – | –
Cc1ccc(S(=O)(=O)Cc2nc(-c3ccc(C(=O)NCc4cccnc4)cc3)oc2C)cc1 | – | inactive | inactive | 18600 nM (active) | 11.8 nM (active) | 132 nM (active) | 26.3 nM (active) | – | 23.5 nM (active) | – | 26.3% | – | – | – | – | –
COC(=O)c1ccc2c(C(=Nc3ccc(N(C)C(=O)CN4CCN(C)CC4)cc3)c3ccccc3)c(O)[nH]c2c1 | – | inactive | inactive | 11800 nM (active) | 10500 nM (active) | 166 nM (active) | 1320 nM (active) | 5250 nM (active) | 5250 nM (active) | 5250 nM (active) | 5.68% | – | – | – | – | –
COc1c(C)cc(NC(=O)c2nn(Cc3ccc(F)cc3)c3c2CN(C(=O)c2ccc[nH]2)C[C@]3(C)C(N)=O)cc1C | – | inactive | inactive | – | – | – | – | – | – | – | 0.333% | 118 | 113% [at 8.46 µM] | 114% [at 8.46 µM] | 105% [at 8.46 µM] | 108% [at 8.46 µM]
CCCCc1ccc(NS(=O)(=O)c2ccc(C)c(C(=O)N3CCN(c4cccc(C)c4C)CC3)c2)cc1 | – | inactive | inactive | – | inactive | – | inactive | inactive | inactive | – | -4.4% | 94.4 | – | – | – | –
O=C(Nc1ccc(S(=O)(=O)N2CCOCC2)cc1)c1cc(Cl)ccc1NS(=O)(=O)c1ccc(Cl)s1 | – | inactive | inactive | – | inactive | inactive | – | inactive | – | inactive | 0.837% | 98.4 | – | – | – | –
O=C(Nc1ccc(Oc2ccnc3[nH]ccc23)c(F)c1)c1cccn(-c2ccc(F)cc2)c1=O | – | inactive | inactive | – | 13200 nM (active) | 29.5 nM (active) | – | inactive | 2350 nM (active) | 8330 nM (active) | -27.3% and -22.3% | 106 | – | – | – | –
CC[C@]12C=CCN3CC[C@@]4(c5cc([C@@]6(C(=O)OC)C[C@H]7C[C@@H](C(C)(F)F)CN(Cc8c6[nH]c6ccccc86)C7)c(OC)cc5N(C)[C@H]4[C@@](O)(C(=O)OC)[C@@H]1OC(C)=O)[C@@H]32 | 199 nM (active) | inactive | inactive | 783 nM (active) | 124 nM (active) | 197 nM (active) | – | – | 69.8 nM (active) | 139 nM (active) | – | – | – | – | – | –
CCCn1c(=O)c2[nH]c(-c3cnn(Cc4cccc(C(F)(F)F)c4)c3)nc2n(CC)c1=O | – | inactive | inactive | – | inactive | – | inactive | inactive | inactive | inactive | 0.955% | 114 | – | – | – | –
Cc1ccccc1C(=O)Nc1ccc(C(=O)N2CCCC(O)c3cc(Cl)ccc32)c(C)c1 (stereo not given) | – | inactive | inactive | – | inactive | – | inactive | inactive | inactive | inactive | 0.83% | 88.6 | – | – | – | –
CNc1nc(C)nc(N[C@H]2CCC[C@@H](C(=O)NCc3ccc(C#N)cc3C(F)(F)F)C2)n1 | – | inactive | inactive | – | inactive | – | inactive | inactive | inactive | inactive | 10% | 108 | – | – | – | –
CC1(C)CCC(CN2CCN(c3ccc(C(=O)NS(=O)(=O)c4ccc(NCC5CCOCC5)c([N+](=O)[O-])c4)c(Oc4cnc5[nH]ccc5c4)c3)CC2)=C(c2ccc(Cl)cc2)C1 | – | inactive | inactive | – | 3720 nM (active) | 118 nM (active) | – | – | 18600 nM (active) | 4680 nM (active) | -10.9% | 114 | – | – | – | –
CCOC(=O)c1ccnc(CNCC(=O)N(CC)CCN(C)C)c1 | – | inactive | inactive | – | inactive | inactive | – | inactive | inactive | inactive | 8.33% | 104 | – | – | – | –
